Source: PubChem BioAssay
PP1 counter: PP1-alpha phosphatase inhibitors, primary screen, counter-screen for PP5 inhibitor project, biochemical, fluorescence, OMFP substrate, single point. Serine/threonine-protein phosphatase PP1-alpha catalytic subunit (Homo sapiens), P62136. purified PP1alpha. inhibition, % at 6.7 µM. actives 0.9% (n = 320,000);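 active means inhibition above the mean inhibition of all tested compounds plus 3 SD, computed separately for each screening campaign, cut at about 15% in these data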
TMEM16A act: TMEM16A chloride channel activators or potentiators, primary screen, cell-based, HTS; HEK293 TMEM16A/YFP-H148Q/I152L, iodide quench fluorescence; active compounds read low; B-score at 10 µM; actives 0.3% (n = 340,000); AID 623877, 2012;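 active means fluorescence-ratio B-score plate-corrected deviation score at least 3 library SD below zero, with starting fluorescence score within 5 deviations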;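 further: channel opened by trigger with iodide after compound preincubation; score built on the fluorescence ratio of max minus min over baseline; more negative score means more quench and so TMEM16A activation or potentiation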
PP5 primary: PP5 phosphatase inhibitors, primary screen, biochemical, fluorescence | actives 0.18% (n = 320,000) | inhibition, % at 6.7 µM | purified PP5c, OMFP substrate fluorescence | Serine/threonine-protein phosphatase 5 (Homo sapiens), P53041 | AID 1987, 2009;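 active means inhibition above the campaign's mean inhibition across all tested compounds plus 3 SD, cut at about 9.5% in these data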;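 further: 0% = DMSO only and 100% = 100 µM cantharidin control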
Target sequence (P53041 whole entry, looked up): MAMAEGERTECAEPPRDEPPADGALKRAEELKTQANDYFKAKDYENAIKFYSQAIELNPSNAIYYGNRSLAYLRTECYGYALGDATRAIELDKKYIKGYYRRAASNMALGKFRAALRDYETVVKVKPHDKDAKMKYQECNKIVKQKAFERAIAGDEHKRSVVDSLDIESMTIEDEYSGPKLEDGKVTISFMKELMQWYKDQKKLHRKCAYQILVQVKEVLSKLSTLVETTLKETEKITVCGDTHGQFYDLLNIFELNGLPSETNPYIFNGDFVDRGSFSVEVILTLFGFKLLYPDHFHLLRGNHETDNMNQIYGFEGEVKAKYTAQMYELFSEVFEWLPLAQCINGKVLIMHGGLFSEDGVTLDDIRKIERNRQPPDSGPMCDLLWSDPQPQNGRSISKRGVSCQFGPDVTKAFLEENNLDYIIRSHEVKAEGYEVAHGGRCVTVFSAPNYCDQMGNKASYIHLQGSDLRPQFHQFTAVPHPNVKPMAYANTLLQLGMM
PREPL inh: PREPL enzyme inhibitors, primary screen, biochemical, fluorescence polarization; recombinant PREPL, fluorescence polarization activity-based probe; inhibition, % at 5.96 µM; Prolyl endopeptidase-like (Homo sapiens), Q4J6C6; AID 2751, 2010; actives 0.68% (n = 320,000); in the data active means inhibition above about 43%;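 further: 0% = enzyme with DMSO and 100% = wells lacking enzyme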
ANO1 block: TMEM16A chloride channel inhibitors, primary screen, cell-based, HTS; Anoctamin-1 (Mus musculus), Q8BHY3; AID 588511, 2011; HEK293 TMEM16A/YFP iodide influx fluorescence, ionomycin; actives 1.2% (n = 310,000); normalized B-score (activity score, 25-100; higher = stronger inhibition) at 10 µM;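 active means ratio plate-corrected score three or more library SD toward inhibition, starting fluorescence score within five deviations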;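 further: score derived from kinetic fluorescence span divided by baseline fluorescence per well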
FID counter: compounds displacing fluorescent DNA intercalator, primary screen, artefact control for HCV NS3 helicase inhibitor project, biochemical, FID fluorescence | DNA fluorescent intercalator displacement | inhibition, % at 7.9 µM | actives 0.17% (n = 290,000) | AID 1845, 2009; in the data active means inhibition above about 37%;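 further: 0% = vehicle and 100% = reference compound; higher means more ethidium bromide displaced from hairpin DNA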
PP1 inh confirm: PP1 phosphatase inhibitors, confirmation, biochemical, fluorescence, OMFP substrate, triplicate | shares compounds with PP1 counter | purified PP1alpha | actives 52% (n = 1,900) | inhibition, % at 6.7 µM;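 active means mean PP1 inhibition above a set limit taken from the earlier primary screen, cut at about 15% in these data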
PP5 inh counter: PP5 phosphatase inhibition by PP1 hits, confirmation, counter-screen for PP1 inhibitor project, biochemical, fluorescence, triplicate; shares compounds with PP1 counter; purified PP5c, OMFP fluorescence; inhibition, % at 6.7 µM; actives 4% (n = 1,900); AID 2360, 2010;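 active means mean PP5 inhibition over triplicate wells above about 9.5% taken from the earlier PP1 screen, limit read from the data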
Active calls of the source: *. Hits are enriched below; roughly 2.7% of the tested compounds scored in any of these assays.

For CC(=O)c1ccc(NC(=O)c2ccc(NC(=O)c3ccco3)cc2)cc1 the results were PP1 counter 10.5, TMEM16A act inactive, PP5 primary 0.5, PREPL inh 5.9, ANO1 block inactive and FID counter -7.4.
COc1ccc(CNC[C@@H](CCCCN(C)Cc2ccc(OC)cc2)N2C[C@H](c3ccccc3)N(CCc3ccc(Cl)c(Cl)c3)C(=O)C2=O)cc1 was read as PP1 counter 39.4*, TMEM16A act inactive, PP5 primary 4.9, PREPL inh 42.3, ANO1 block inactive, FID counter 37.2*, PP1 inh confirm 12.8 and PP5 inh counter -1.0.
For CCOC(=O)c1sc(-c2ccc(Cl)cc2)nc1O the results were PP1 counter 24.5*, TMEM16A act inactive, PP5 primary 0.7, PREPL inh 11.6, ANO1 block inactive, FID counter -16.1, PP1 inh confirm 17.9* and PP5 inh counter -3.4.
For NS(=O)(=O)c1cccc(NC(=O)COC(=O)c2ccccc2SCC(=O)N2CCCC2)c1 the results were TMEM16A act inactive and PREPL inh -6.3.
NC(=O)CC(NC(=O)c1ccc(Br)cc1)c1ccc(N2CCN(c3ccc(F)cc3)CC2)c([N+](=O)[O-])c1 (stereo unspecified) was read as PP1 counter 21.2*, TMEM16A act inactive, PP5 primary -2.8, PREPL inh 22.4, ANO1 block inactive, PP1 inh confirm 13.6 and PP5 inh counter 0.3.
Screening COc1ccc(-c2csc(NC(=O)c3ccccc3F)c2C(=O)O)cc1 returned PP1 counter -4.0, TMEM16A act inactive, PP5 primary 0.4, PREPL inh -6.8, ANO1 block inactive and FID counter -9.1.
O=C(O)c1cc(-c2ccc(Cl)c(Cl)c2)n(-c2ccccc2)n1 was read as PP1 counter 57.7*, TMEM16A act inactive, PP5 primary 0.5, PREPL inh -5.2, ANO1 block inactive, FID counter -30.6, PP1 inh confirm 51.9* and PP5 inh counter -4.9.
`COc1cccc(C2=CC(c3cccc(OC)c3OC)n3nnnc3N2)c1` (stereo unspecified) gave PP1 counter 5.0, TMEM16A act inactive, PP5 primary 3.0, PREPL inh -37.4, ANO1 block inactive and FID counter -17.4.
`COc1cccc(OCC(=O)Nc2ccncc2)c1` gave PP1 counter -3.2, TMEM16A act inactive, PP5 primary 0.5, PREPL inh -7.6, ANO1 block inactive and FID counter -2.8.
Screening CC(C)(C)c1ccc(C(=O)NCC(=O)OCC(=O)c2ccc3c(c2)-c2ccccc2C3)cc1 returned PP1 counter 19.8*, TMEM16A act inactive, PP5 primary 1.5, PREPL inh -13.3, ANO1 block inactive, FID counter -9.3, PP1 inh confirm 14.4 and PP5 inh counter -0.2.
